Measured values reported in PubChem BioAssay (EPA / NIEHS).
Active and inactive are the calls of the source. Rule for the calls: active = hit-call score of the fitted dose curve at least 0.9, where 1 is the maximum; inactive = score below 0.9.

Columns and labels:
Settings in all cases: mRNA level, 48 h; actives raise or lower the signal
[1] = read-out: Ezrin (EZR), EZR (gene 7430); test: LTEA_HepaRG_EZR: Life Technologies and Expression Analysis (LTEA) Assay for Ezrin (EZR) using HepaRG (AID 2283491)
In short: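 Differentiated human HepaRG cells, 48 h after plating, were exposed in serum-free induction medium for 48 hours to eight half-log concentrations up to 100 uM in 0.5% DMSO. EZR mRNA was measured by TaqMan qRT-PCR, normalized to ACTB, GAPDH and POLR2A, and fitted bidirectionally against DMSO.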

[2] = read-out: Cytochrome P450 3A7 (Homo sapiens) (UniProt P24462); test: LTEA_HepaRG_CYP3A7: Life Technologies and Expression Analysis (LTEA) Assay for CYP3A7 using HepaRG (AID 2283492)
In short: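 Cells were thawed, plated, cultured 48 h, then treated for a further 48 h with chemicals (eight-point half-log series from 100 uM, 0.5% DMSO). RNA was isolated and CYP3A7 expression quantified by qRT-PCR normalised to ACTB, GAPDH and POLR2A.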

CYP3A5 (gene 1577) = test: LTEA_HepaRG_CYP3A5: Life Technologies and Expression Analysis (LTEA) Assay for CYP3A5 using HepaRG (AID 2283493)
In short: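 Readout was CYP3A5 mRNA by qRT-PCR. HepaRG cultures were exposed for 48 h in serum-free induction medium to chemicals at up to 100 uM, and responses were fitted in both directions relative to DMSO vehicle.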

[3] = read-out: Fatty Acid-Binding Protein 1 (FABP1), FABP1 (gene 2168); test: LTEA_HepaRG_FABP1: Life Technologies and Expression Analysis (LTEA) Assay for Fatty Acid-Binding Protein 1 (FABP1) using HepaRG (AID 2283494)
In short: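 Values reflect bidirectional concentration-response fitting of FABP1 mRNA change against 0.5% DMSO controls. Human HepaRG cultures received eight half-log doses (top 100 uM) for 48 h; expression quantified by TaqMan qRT-PCR with housekeeping-gene normalization.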

[4] = read-out: Cytochrome P450 4A22 (Homo sapiens) (UniProt Q5TCH4); test: LTEA_HepaRG_CYP4A22: Life Technologies and Expression Analysis (LTEA) Assay for Cytochrome P450 4A22 (CYP4A22) using HepaRG (AID 2283495)
In short: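 Cryopreserved HepaRG cells, plated and cultured 48 h, then switched to serum-free induction medium and treated 48 h (duplicates, up to 100 uM, half-log steps, 0.5% DMSO). Expression change of CYP4A22 was fitted bidirectionally against vehicle.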

[5] = read-out: Cytochrome P450 7A1 (Homo sapiens) (UniProt P22680); test: LTEA_HepaRG_CYP7A1: Life Technologies and Expression Analysis (LTEA) Assay for Cytochrome P450 7A1 (CYP7A1) using HepaRG (AID 2283496)
In short: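 Using 0.5% DMSO as vehicle and baseline, chemicals were tested in duplicate over an 8-point range from 100 uM on HepaRG cells for 48 h; qRT-PCR signals were normalised to ACTB, GAPDH and POLR2A.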

[6] = read-out: Glutathione S-Transferase (GSTA2), GSTA2 (gene 2939); test: LTEA_HepaRG_GSTA2: Life Technologies and Expression Analysis (LTEA) Assay for Glutathione S-Transferase (GSTA2) using HepaRG (AID 2283497)
In short: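 Oxidative-stress marker GSTA2 is quantified by TaqMan qRT-PCR in HepaRG cultures treated 48 h across an eight-point range to 100 uM. Expression is normalized to endogenous controls and compared with 0.5% DMSO vehicle.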

[7] = read-out: Glutamate-cysteine ligase catalytic (GCLC), GCLC (gene 2729); test: LTEA_HepaRG_GCLC: Life Technologies and Expression Analysis (LTEA) Assay for Glutamate-cysteine ligase catalytic (GCLC) using HepaRG (AID 2283498)
In short: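 Oxidative-stress marker GCLC is measured as mRNA change in human HepaRG liver cells after 48 h chemical treatment in 0.5% DMSO, eight concentrations from 100 uM. Activity is fitted bidirectionally against vehicle.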

[8] = read-out: growth arrest and DNA damage 45 (GADD45G), GADD45G (gene 10912); test: LTEA_HepaRG_GADD45G: Life Technologies and Expression Analysis (LTEA) Assay for growth arrest and DNA damage 45 (GADD45G) using HepaRG (AID 2283499)
In short: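 Human hepatic HepaRG line treated 48 h with chemicals (eight concentrations, half-log steps from 100 uM); transcript induction or repression of GADD45G scored by qRT-PCR versus DMSO vehicle.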

[9] = read-out: Glutamate-cysteine ligase regulatory (GCLM), GCLM (gene 2730); test: LTEA_HepaRG_GCLM: Life Technologies and Expression Analysis (LTEA) Assay for Glutamate-cysteine ligase regulatory (GCLM) using HepaRG (AID 2283500)
In short: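 In this multiplexed HepaRG gene-expression assay, GCLM mRNA change after 48 h treatment (8 concentrations, max 100 uM) was scored against DMSO by bidirectional curve fitting.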

[10] = read-out: Glutathione S-transferase M3 (GSTM3), GSTM3 (gene 2947); test: LTEA_HepaRG_GSTM3: Life Technologies and Expression Analysis (LTEA) Assay for Glutathione S-transferase M3 (GSTM3) using HepaRG (AID 2283501)
In short: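 Changes in GSTM3 expression, an oxidative-stress marker, were scored by bidirectional curve fitting against 0.5% DMSO vehicle. Human HepaRG cultures received chemicals for 48 h in duplicate, highest concentration 100 uM with half-log dilutions.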

[11] = read-out: Heat shock 70 kDa protein 1 (HSPA1A), gene 3303; test: LTEA_HepaRG_HSPA1A: Life Technologies and Expression Analysis (LTEA) Assay for Heat shock 70 kDa protein 1 (HSPA1A) using HepaRG (AID 2283502)
In short: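 An oxidative-stress marker readout: HepaRG cells treated 48 h in duplicate with an eight-point series (highest 100 uM) had HSPA1A mRNA quantified by TaqMan qRT-PCR. Activity was fitted in both directions using 0.5% DMSO as baseline.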

[12] = read-out: 3-Hydroxy-3-Methylglutaryl-CoA Synthase 2 (HMGCS2), HMGCS2 (gene 3158); test: LTEA_HepaRG_HMGCS2: Life Technologies and Expression Analysis (LTEA) Assay for 3-Hydroxy-3-Methylglutaryl-CoA Synthase 2 (HMGCS2) using HepaRG (AID 2283504)
In short: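 Expression of HMGCS2 in human HepaRG liver cells is measured by qRT-PCR 48 h after dosing (highest 100 uM, half-log series, 0.5% DMSO). Values come from bidirectional concentration-response fitting with DMSO as baseline.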

HGF (gene 3082) = test: LTEA_HepaRG_HGF: Life Technologies and Expression Analysis (LTEA) Assay for Hepatocyte Growth Facto (HGF) using HepaRG (AID 2283505)
In short: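 Gain or loss of HGF mRNA in human HepaRG liver cells after 48 h chemical exposure; eight concentrations up to 100 uM with 0.5% DMSO vehicle, quantified by TaqMan qRT-PCR.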

[13] = read-out: Insulin Like Growth Factor 1 (IGF1), IGF1 (gene 3479); test: LTEA_HepaRG_IGF1: Life Technologies and Expression Analysis (LTEA) Assay for Insulin Like Growth Factor 1 (IGF1) using HepaRG (AID 2283506)
In short: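 Endpoint: IGF1 mRNA change by qRT-PCR, housekeeping-normalized, fitted bidirectionally relative to 0.5% DMSO vehicle. Human HepaRG cells were treated 48 h in serum-free induction medium, eight half-log concentrations topping at 100 uM.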

[14] = read-out: Intercellular Adhesion Molecule 1 (ICAM1), ICAM1 (gene 3383); test: LTEA_HepaRG_ICAM1: Life Technologies and Expression Analysis (LTEA) Assay for Intercellular Adhesion Molecule 1 (ICAM1) using HepaRG (AID 2283507)
In short: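 Gain or loss of transcript in HepaRG hepatic cells is quantified by qRT-PCR after 48 h chemical exposure (up to 100 uM, half-log steps), with DMSO as baseline.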

[15] = read-out: Insulin-like growth factor-binding protein 1 (IGFBP1), IGFBP1 (gene 3484); test: LTEA_HepaRG_IGFBP1: Life Technologies and Expression Analysis (LTEA) Assay for Insulin-like growth factor-binding protein 1 (IGFBP1) using HepaRG (AID 2283508)
In short: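 mRNA induction or loss was quantified by qRT-PCR after 48 h chemical exposure of human HepaRG cells, with 0.5% DMSO as vehicle and baseline. Concentration-response over eight points up to 100 uM.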

[16] = read-out: Interleukin 6 (IL6), IL6 (gene 3569); test: LTEA_HepaRG_IL6: Life Technologies and Expression Analysis (LTEA) Assay for Interleukin 6 (IL6) using HepaRG (AID 2283509)
In short: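 Changes in IL6 mRNA, up or down relative to 0.5% DMSO controls, were derived from concentration-response curves in human HepaRG cells treated for 48 h at up to 100 uM, with ACTB, GAPDH and POLR2A as normalizers.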

[17] = read-out: Hypoxia-inducible factor 1-alpha (Homo sapiens) (UniProt Q16665); test: LTEA_HepaRG_HIF1A: Life Technologies and Expression Analysis (LTEA) Assay for Hypoxia-inducible factor 1 (HIF1A) Trancription factor using HepaRG (AID 2283503);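 note: HIF1A transcript by TaqMan qRT-PCR normalized to ACTB GAPDH and POLR2A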
In short: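 Gain- or loss-of-signal HIF1A mRNA changes are fitted against a DMSO baseline. HepaRG cultures receive eight concentrations, highest 100 uM, for 48 h in serum-free induction medium with 0.5% DMSO.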

[18] = read-out: Interleukin 6 Receptor (IL6R), IL6R (gene 3570); test: LTEA_HepaRG_IL6R: Life Technologies and Expression Analysis (LTEA) Assay for Interleukin 6 Receptor (IL6R) using HepaRG (AID 2283510);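 for AC50: TaqMan qRT-PCR signal normalized to ACTB GAPDH and POLR2A housekeeping genes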
In short: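 In this HepaRG screen, test chemicals act on cells for 48 h at up to 100 uM (eight half-log points, duplicate wells). IL6R expression is quantified by qRT-PCR after normalization to ACTB, GAPDH and POLR2A, with DMSO as baseline.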

Measured: AC50

Sequence of Cytochrome P450 3A7 (Homo sapiens) (P24462 whole entry, looked up): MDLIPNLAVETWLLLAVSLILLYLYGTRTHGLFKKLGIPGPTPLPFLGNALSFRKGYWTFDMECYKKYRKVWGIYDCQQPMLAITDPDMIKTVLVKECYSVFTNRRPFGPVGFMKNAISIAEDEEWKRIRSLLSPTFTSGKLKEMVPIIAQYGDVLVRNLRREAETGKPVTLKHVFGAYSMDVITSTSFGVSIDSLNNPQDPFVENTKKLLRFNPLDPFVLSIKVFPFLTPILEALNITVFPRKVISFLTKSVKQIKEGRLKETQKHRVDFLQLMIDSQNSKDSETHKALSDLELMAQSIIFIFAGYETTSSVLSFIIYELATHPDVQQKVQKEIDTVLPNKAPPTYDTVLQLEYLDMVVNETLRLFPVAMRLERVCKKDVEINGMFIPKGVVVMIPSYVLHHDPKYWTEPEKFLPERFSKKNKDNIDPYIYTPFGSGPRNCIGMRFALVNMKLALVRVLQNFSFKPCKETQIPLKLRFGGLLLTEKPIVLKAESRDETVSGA
Sequence of Hypoxia-inducible factor 1-alpha (Homo sapiens) (Q16665 whole entry, looked up): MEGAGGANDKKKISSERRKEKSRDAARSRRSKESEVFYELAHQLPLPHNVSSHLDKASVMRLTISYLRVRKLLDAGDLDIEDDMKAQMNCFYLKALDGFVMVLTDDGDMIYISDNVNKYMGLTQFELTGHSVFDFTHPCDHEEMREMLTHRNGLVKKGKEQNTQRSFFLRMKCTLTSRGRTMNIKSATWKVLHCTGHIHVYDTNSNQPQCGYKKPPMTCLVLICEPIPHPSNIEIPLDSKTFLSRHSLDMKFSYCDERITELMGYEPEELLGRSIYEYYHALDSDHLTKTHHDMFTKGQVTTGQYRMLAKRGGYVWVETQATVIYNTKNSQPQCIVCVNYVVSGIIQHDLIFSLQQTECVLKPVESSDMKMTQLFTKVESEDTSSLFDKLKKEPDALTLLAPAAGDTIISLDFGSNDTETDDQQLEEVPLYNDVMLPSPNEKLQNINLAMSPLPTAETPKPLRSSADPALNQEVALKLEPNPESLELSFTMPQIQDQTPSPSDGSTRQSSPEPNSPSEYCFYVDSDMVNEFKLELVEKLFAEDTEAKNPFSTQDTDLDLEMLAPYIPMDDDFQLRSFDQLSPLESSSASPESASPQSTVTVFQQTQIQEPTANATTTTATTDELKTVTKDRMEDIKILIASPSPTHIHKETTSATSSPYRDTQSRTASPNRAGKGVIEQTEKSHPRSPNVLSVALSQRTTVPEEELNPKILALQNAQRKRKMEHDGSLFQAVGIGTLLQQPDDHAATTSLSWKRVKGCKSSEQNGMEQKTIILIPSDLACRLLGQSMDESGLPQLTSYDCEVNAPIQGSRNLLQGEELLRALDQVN

Cc1cn([C@H]2C[C@H](N=[N+]=[N-])[C@@H](CO)O2)c(=O)[nH]c1=O
not listed: [17] | [18]
inactive: all other assays above

CCCCOC(=O)CC(CC(=O)OCCCC)(OC(C)=O)C(=O)OCCCC
inactive: all assays above

O=c1c(-c2ccc(O)cc2)coc2cc(O)cc(O)c12
inactive: all assays above

CCCCCCCCCC(=O)O
not listed: [9]
inactive: all other assays above

CC/C(=C(/CC)c1ccc(O)cc1)c1ccc(O)cc1
active: CYP3A5 (gene 1577) 50 µM | [3] 94.1 µM | [5] 84.8 µM | [7] 78.7 µM | [8] 71.7 µM | [11] 75.8 µM | [17] 85.7 µM | HGF (gene 3082) 23.6 µM | [15] 66.6 µM | [16] 93 µM | [18] 78.5 µM
inactive: [1] | [2] | [4] | [6] | [10] | [12] | [13] | [14]

O=c1[nH]sc2ccccc12
not listed: [9]
inactive: all other assays above

O=C(O)Cn1c(=O)n(Cc2ccc(Br)cc2F)c(=O)c2ccc(Cl)cc21
not listed: [2] | [18]
inactive: all other assays above

COc1cccc([C@H](O)C2CCN(CCc3ccc(F)cc3)CC2)c1OC
active: [8] 69.1 µM | [10] 72.9 µM | [15] 33.6 µM
not listed: [9] | [18]
inactive: all other assays above

CN1C(=O)N(c2ccccc2Br)Cc2cnc(Nc3ccc4c(c3)OCC(CO)O4)nc21 (configuration not stated)
active: [2] 50 µM | CYP3A5 (gene 1577) 82.1 µM | [3] 58.8 µM | [4] 50 µM | [5] 72.8 µM | [6] 78 µM | [7] 65.8 µM | [8] 66.6 µM | [11] 92.4 µM | [17] 1.33 µM | [12] 75.4 µM | [13] 32.7 µM | [15] 62.3 µM | [16] 11.6 µM
inactive: [1] | [10] | HGF (gene 3082) | [14]

O=C(Nc1ccc(Cl)cc1)Nc1ccc(Cl)c(Cl)c1
inactive: [1] | CYP3A5 (gene 1577) | [10] | [14] | [18]
active: [3] 16.7 µM | [4] 24.2 µM | [5] 26 µM | [6] 27.2 µM | [8] 22.8 µM | [11] 29.1 µM | [17] 72.1 µM | [12] 28.6 µM | HGF (gene 3082) 50 µM | [13] 24.4 µM | [15] 27.7 µM | [16] 23.3 µM

Cc1c2ccccc2c(C)c2c1ccc1ccccc12
inactive: [1] | [7] | [8] | [10]
active: [2] 30.3 µM | CYP3A5 (gene 1577) 11.9 µM | [3] 50 µM | [4] 51.9 µM | [5] 65.9 µM | [6] 39.4 µM | [17] 90.9 µM | [12] 52.5 µM | HGF (gene 3082) 63.3 µM | [14] 82.1 µM | [15] 70.3 µM | [16] 83 µM | [18] 13.5 µM

Cc1occc1C(=O)Nc1ccc(C(=O)N2CCC(F)(F)/C(=C\C(=O)N3CCC(N4CCCCC4)CC3)c3ccccc32)cc1
active: [4] 57.5 µM | [5] 17.2 µM | [6] 52 µM | [10] 31.2 µM | [12] 31.2 µM | [13] 5.3 µM | [15] 46.1 µM | [16] 51.9 µM | [18] 27.5 µM
not listed: [9]
inactive: all other assays above
